In all, about 420,000 compounds went through this assay and about 64,000 (15%) were called active. Not shown: some 27% with an inconclusive outcome. Calls follow the shape of the dose curve; as a rule, active = well fitted inhibition curve with a large enough effect; inconclusive = small, poorly fitted or top-dose-only effect; inactive = flat fitted curve, though single readings scatter. The list is a sample of the results.
% is scaled to controls: 0 for no effect and ±100 for the full control effect; potency is read from the fitted curve at half-maximal effect.

This assay can be described thus: qHTS for Inhibitors of human tyrosyl-DNA phosphodiesterase 1 (TDP1): qHTS in cells in absence of CPT. Also: nearly all actives have a fitted effect of over 55% in size. Particulars: DT40 Tdp1-/- hTDP1 cells, no CPT, ATP luminescence, 48 h; activity change, negative = growth inhibition: at 46.2 µM (top of the series). The method, boiled down:
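Stably hTDP1-transfected Tdp1-null chicken DT40 cells were treated with library compounds minus camptothecin and grown for at least 48 hr at 37 °C, after which cellular ATP was quantified by luminescence.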
Background: Quantitative high-throughput screening tests each substance at several concentrations.
Take `COc1ccc(-c2nc3cnccn3c2NC2CCCCC2)cc1-c1cccc(Cl)c1`: the Potency was 25.9 µM (active).

In the case of `O=C(c1ccc(CN2CCOCC2)cc1)N1CCN(c2ccccc2F)CC1`, the “activity change, negative = growth inhibition” value is -29.9% (inactive).

Turning to `CNC(=O)c1csc(-c2ccccc2)n1`, the “activity change, negative = growth inhibition” value was 10.5% (inactive).

As to `COc1ccc(S(=O)(=O)NC(C)C(=O)NCc2ccncc2)cc1Cl` (stereo not drawn), the “activity change, negative = growth inhibition” value was -28.8% (inactive).

For the compound `O=C(CN1C(=O)NC2(CCCC2)C1=O)NCC1CCCO1` (stereo not drawn), the “activity change, negative = growth inhibition” value is 5.83% (inactive).

`CC(C)=CC(=O)Nc1nnc(-c2ccc(F)cc2)s1`: the “activity change, negative = growth inhibition” value was -7.58% (inactive).

As to `CNC(=O)/C(C#N)=C/c1c(F)cccc1Cl`, the Potency was 9.2 µM (active).

In the case of `O=C(Nc1ccncc1)c1ccc(Cl)c([N+](=O)[O-])c1`, the Potency is 14.6 µM (active).

Take `CC1CCCN(CC(O)COc2ccc3c(c2)OCO3)C1` (stereo not drawn): the “activity change, negative = growth inhibition” value is -0.973% (inactive).

In the case of `CCn1cc(C(=O)NCc2ccc(C)cc2)c(=O)c2cc(S(=O)(=O)N3CCc4ccccc4C3)ccc21`, the Potency was 11.6 µM (active).

Take `COc1cc(C(=O)Nc2nccs2)cc(OC)c1OC`: the “activity change, negative = growth inhibition” value was -26.6% (inactive).

For `CCN(CC)C(=O)N1CCN(C(=O)c2ccc(C)cn2)CC1`, the “activity change, negative = growth inhibition” value is -5.87% (inactive).

On to `COc1ccc(-c2nnco2)cc1OC`, for which the “activity change, negative = growth inhibition” value was -8.54% (inactive).

On to `Cc1ccc(CCN2CC(C(=O)O)CC2=O)cc1` (stereo not drawn), for which the “activity change, negative = growth inhibition” value was 0.404% (inactive).

Regarding `CC(C)[C@H](CO)Nc1nc(Nc2cc(N)cc(Cl)c2)c2ncn(C(C)C)c2n1`, the Potency was 2.99 µM (active).

On to `O=S(=O)(Cc1ccc(Cl)cc1Cl)c1ccc(Cl)cc1`, for which the Potency is 1.03 µM (active).

As for `COc1ccc(C(=O)N2CCCN(C)CC2)c(OC)c1`, the “activity change, negative = growth inhibition” value was 4.37% (inactive).

Regarding `COc1ccc(NS(=O)(=O)c2ccc(NC(=O)C(C)(C(F)(F)F)C(F)(F)F)cc2)nn1`, the “activity change, negative = growth inhibition” value is 6.95% (inactive).

Take `CCN(C[C@H]1N[C@@](CC)(C(=O)OC)[C@H]2C(=O)N(Cc3ccccc3)C(=O)[C@@H]12)S(=O)(=O)c1ccc(C(F)(F)F)cc1`: the Potency was 18.4 µM (active).

Take `COc1ccc(CCNC(=O)CCC(=O)NC2CCCCC2)cc1OC`: the “activity change, negative = growth inhibition” value is -5.05% (inactive).

Regarding `O=C(COc1ccc(Cl)cc1)Nc1ccc2oc(=O)ccc2c1`, the “activity change, negative = growth inhibition” value is -12.1% (inactive).

Turning to `O=C(NCc1ccc2c(c1)OCO2)c1sccc1Br`, the “activity change, negative = growth inhibition” value was -12.3% (inactive).

As for `CC(C)c1ccc(CC(=O)N2CCC2(C)C(=O)NS(=O)(=O)c2ccc(C(C)(C)C)cc2)cc1` (stereo not drawn), the “activity change, negative = growth inhibition” value is -8.67% (inactive).

With `CC(=O)c1ccc(NC(=O)CSC(=S)N2CCCC2)cc1`, the “activity change, negative = growth inhibition” value is -0.101% (inactive).

Turning to `CC12CCC(C(=O)N3CCN(c4ncccn4)CC3)(c3nc4ccccc4nc31)C2(C)C` (stereo not drawn), the Potency was 23.1 µM (active).

On to `O=C1c2cccnc2C(=O)N1Cc1cccs1`, for which the “activity change, negative = growth inhibition” value is -22% (inactive).

On to `O=S(=O)(c1ccc(NC(=S)NN=C(C2CC2)C2CC2)cc1)N1CCOCC1`, for which the “activity change, negative = growth inhibition” value is -8.48% (inactive).

`COc1ccc(OC)c(-n2c(-c3ccn[nH]3)n[nH]c2=S)c1`: the “activity change, negative = growth inhibition” value was -17.3% (inactive).

As to `O=C(CNC(=O)c1ccc(-c2ccccc2)cc1)OCc1ccc(Cl)cc1`, the “activity change, negative = growth inhibition” value was -16.5% (inactive).

Turning to `Cc1ccc(C(c2sc3nc(C)nn3c2O)N2CCN(c3ccccc3)CC2)cc1` (stereo not drawn), the “activity change, negative = growth inhibition” value was -13.8% (inactive).

`CC(C)C1Nc2c(C(=O)O)cccc2C(Nc2ccccc2C(=O)O)C1(C)C` (stereo not drawn): the “activity change, negative = growth inhibition” value was 3.53% (inactive).

Take `O=S1(=O)CCN(C2CCCCCCCCCCC2)CC1`: the Potency is 20.6 µM (active).

On to `COc1cc(=O)n2c(c1C(=O)NC(C)c1ccco1)CCN(C(=O)c1cn3ccc(C)cc3n1)CC2` (stereo not drawn), for which the “activity change, negative = growth inhibition” value is -7.59% (inactive).

As to `CC(C)OCCCNc1nc2c(c(=O)n(Cc3ccccc3F)c(=O)n2C)n1C`, the “activity change, negative = growth inhibition” value was -25.5% (inactive).

As to `COc1ccc(CCNC(=O)CCCn2c(=O)c3ccccc3n(Cc3ccc(F)cc3Cl)c2=O)cc1OC`, the “activity change, negative = growth inhibition” value is -1.95% (inactive).

Turning to `S=C(Nc1ccc(Br)cc1Cl)NC1CCN(Cc2ccccc2)CC1`, the Potency is 7.31 µM (active).

With `CN(C)c1nccc(NCc2ccccc2)c1C#N`, the “activity change, negative = growth inhibition” value is -11.5% (inactive).

`CC(C(=O)Nc1ccccc1-c1ccccc1)N1CCOCC1` (stereo not drawn): the “activity change, negative = growth inhibition” value is -21.9% (inactive).

For the compound `COC(=O)c1ccc(CSc2ccc(S(=O)(=O)N3CCCCC3)cn2)cc1`, the “activity change, negative = growth inhibition” value is -4.95% (inactive).

With `COc1cc(OC)c(C(=O)NC2CC(C)(C)NC(C)(C)C2)cc1OC`, the “activity change, negative = growth inhibition” value was -10.5% (inactive).

Regarding `COc1ccc(-c2c(C)c3ccc(O)c(CN4CCN(C)CC4)c3oc2=O)cc1OC`, the “activity change, negative = growth inhibition” value is 0.717% (inactive).

Consider `O=C(c1cc(C(=O)N2CCN(c3ccc(F)cc3)CC2)cc([N+](=O)[O-])c1)N1CCN(c2ccc(F)cc2)CC1`, for which the Potency was 4.61 µM (active).

For `CCOc1ccc(C(C)=O)cc1COC(=O)CNC(=O)c1cccs1`, the “activity change, negative = growth inhibition” value is -6.35% (inactive).

With `CS(=O)(=O)N1CCCC(C(=O)Nc2ccccc2C(F)(F)F)C1` (stereo not drawn), the “activity change, negative = growth inhibition” value is -7.79% (inactive).

Take `Cc1ccc(C(=O)Nc2ccc3[nH]c(=O)c(=O)[nH]c3c2)cc1`: the “activity change, negative = growth inhibition” value was 1.61% (inactive).

For the compound `O=C(NCCC1CCCCN1S(=O)(=O)c1cccs1)C(=O)Nc1ccc(F)cc1F` (stereo not drawn), the Potency is 2.59 µM (active).

Turning to `O=C(c1ccc2c(c1)N(Cc1ccc(F)cc1)C(=O)CS2)N1CCOCC1`, the “activity change, negative = growth inhibition” value was 1.02% (inactive).

In the case of `Nc1ncnc2c1ncn2[C@@H]1O[C@H](C(=O)N2CCCN(Cc3ccccc3F)CC2)[C@@H](O)[C@H]1O`, the “activity change, negative = growth inhibition” value was -25.2% (inactive).

The values above are taken from PubChem BioAssay AID686978 (National Center for Advancing Translational Sciences (NCATS), 2013).
